Bioassay records (PubChem)
m-calpain inh = inhibitors of pig calpain II; purified calpain II, fluorogenic peptide substrate, 30 min; inhibition, % at 16 µM; 220,000 tested, 0.37% active; AID 1236;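 active means inhibition above about 50%, limit read from the data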
L929 necroptosis = L929 zVAD cell death inhibition; 220,000 tested, 0.38% active; AID 1377; L929 zVAD necroptosis rescue, ATP luminescence, 24 h; with zVAD 60 µM; viability rescue, % at 10 µM;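 active means activation, scaled between plate controls, above about 75%, limit read from the data; inactive means activation under that limit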
TNF death inh = inhibitors of TNF-alpha induced necroptosis in Jurkat FADD-/- cells; Jurkat FADD-/- TNF necroptosis rescue, ATP luminescence, 24 h; 0 = TNF only, 100 = no-TNF cells; activation (protection from cell death), % at 10 µM; 220,000 tested, 0.068% active;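 active means activation, meaning protection from cell death, of at least 50% relative to plate controls; inactive means activation below 50%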;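 further: necroptosis triggered by 40 ng/mL TNF-alpha added together with compound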
ROMK mod = modulators of human ROMK potassium channel | 130,000 tested, 2% active | P48048 | Tet-inducible ROMK, thallium flux fluorescence; actives lie on both sides | B-score at 10 µM;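 active means signal ratio slope over the read window, or its plate-corrected B-score, at least 3 SD from the plate mean, either direction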;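 further: B-score of the F/F0 ratio slope over 7 to 12 s after thallium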
Target sequence (P48048 whole entry, looked up): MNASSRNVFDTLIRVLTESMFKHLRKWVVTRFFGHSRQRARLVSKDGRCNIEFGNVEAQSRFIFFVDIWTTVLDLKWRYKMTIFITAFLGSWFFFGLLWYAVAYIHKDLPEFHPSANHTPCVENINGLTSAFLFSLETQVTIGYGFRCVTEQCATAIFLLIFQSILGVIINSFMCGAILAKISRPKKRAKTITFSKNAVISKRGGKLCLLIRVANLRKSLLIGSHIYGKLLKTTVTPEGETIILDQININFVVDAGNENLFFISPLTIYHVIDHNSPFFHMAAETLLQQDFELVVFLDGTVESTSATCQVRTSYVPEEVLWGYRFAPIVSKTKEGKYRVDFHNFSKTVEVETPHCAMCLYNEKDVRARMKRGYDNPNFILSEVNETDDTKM
HMGR II inh = inhibitors of class II HMG-CoA reductase from Enterococcus faecalis | inhibition, % at 10 µM | purified E. faecalis HMGR, NADPH absorbance 340 nm kinetic | AID 1066 | 190,000 tested, 0.41% active;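 active means inhibition above a set limit, the median over all tested compounds plus 3 SD, cut at about 9.5% in these data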;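 further: enzyme runs in reverse so mevalonate oxidation gives rising NADPH absorbance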
14-3-3 Bad PPI = disrupts binding of bovine 14-3-3 zeta to phospho-Bad peptide; TR-FRET 14-3-3zeta/Dy647-pBad peptide displacement, 1 h; AID 781; P63103; inhibition, % at 21.7 µM; 220,000 tested, 0.71% active;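 active means inhibition above about 70%, limit read from the data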
Target sequence (P63103 whole entry, looked up): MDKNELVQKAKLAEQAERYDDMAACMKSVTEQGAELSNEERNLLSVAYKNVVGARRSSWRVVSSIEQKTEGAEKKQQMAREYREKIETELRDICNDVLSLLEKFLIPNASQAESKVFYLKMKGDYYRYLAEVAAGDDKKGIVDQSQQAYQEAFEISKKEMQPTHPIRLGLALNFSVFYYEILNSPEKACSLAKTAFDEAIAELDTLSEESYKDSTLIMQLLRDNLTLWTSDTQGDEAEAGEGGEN
zVAD necrop conf = confirmed blocker of zVAD induced death in L929 cells; AID 463117; 760 tested, 16% active; activation (protection from necroptosis), % at 10 µM; shares compounds with L929 necroptosis; L929 zVAD-induced necroptosis rescue, ATP luminescence, 24 h;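 active means mean protection from necroptosis of at least 50% over duplicate tests; inactive means mean protection below 50%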
Of the large screens only hits and unclear results are named; the others gave an inactive call (follow-up assays come after a bar, where shown); ! = not confirmed by another sample. In the library only some 3% were active in any assay of this set; here they are far more common.

O=C(CCN1C(=O)/C(=C/c2ccccc2)SC1=S)NNC(=O)c1cccnc1	none (no result: ROMK mod)
Cc1ccc(N=Cc2nc(-c3ccc(C)cc3)oc2O)cc1	none
COC(=O)c1ccccc1NC(=O)CSc1nc2cccnc2n1C	none
O=C(Nc1cnccn1)Nc1ccccc1Cl	L929 necroptosis 79 | zVAD necrop conf inactive
COc1ccc(-n2cnc3cc(NCc4ccccn4)ccc32)cc1	L929 necroptosis 78 (no result: ROMK mod) | zVAD necrop conf 66
O=C(NC1CCCCCCC1)c1cc(COc2ccc3ncccc3c2)on1	L929 necroptosis 76 | zVAD necrop conf inactive
COC(=O)c1cc(S(=O)(=O)C(C)C)c(S(C)=O)s1 (centres undefined)	L929 necroptosis 77 (no result: ROMK mod, HMGR II inh) | zVAD necrop conf inactive
Cc1cc(Br)ccc1OCCN1CC(C)OC(C)C1 (centres undefined)	none
CCCCCCn1c(SCCCC)nc2c1c(=O)[nH]c(=O)n2C	none (no result: ROMK mod)
Cc1ccsc1/C=N/Nc1ncnc2nc[nH]c12	none
CCOC(=O)[C@H]1NN=C(C(=O)OC)[C@@H]1c1ccccc1	none
COc1ccc(-n2cnc3ccccc32)cc1	L929 necroptosis 80 | zVAD necrop conf inactive
O=C(Nc1ccc(NC(=S)NC(=O)C(c2ccccc2)c2ccccc2)cc1)c1ccccc1	L929 necroptosis 78 (no result: m-calpain inh, ROMK mod, HMGR II inh, 14-3-3 Bad PPI) | zVAD necrop conf inactive
O=C(c1ccc(N2CCN(S(=O)(=O)c3ccccc3)CC2)c([N+](=O)[O-])c1)N1CCOCC1	none
COc1ccc(C2SCC(C(=O)NCc3ccc(F)cc3)N2C(C)=O)cc1 (centres undefined)	none (no result: ROMK mod)
FC(F)(F)c1nc(=S)c2ccccc2[nH]1	none
CN(c1ccc(C(=O)Nc2nccs2)cc1)S(=O)(=O)c1ccccc1	L929 necroptosis 89 | zVAD necrop conf 86
O=C(CCCCCCC(=O)c1ccccc1)c1ccccc1	none
CCOC(CNC(=O)c1ccc2c(c1)ncn2-c1cccc(F)c1)OCC	none (no result: ROMK mod)
Cc1ccc(C(=O)N2CCN(Cc3ccc4c(c3)OCO4)CC2)o1	none (no result: ROMK mod)
COc1ccc(C(=O)OCC(=O)NC(=O)NC2CCCC2)c(O)c1	L929 necroptosis 77 | zVAD necrop conf inactive
Nc1ccccc1C(=O)Nc1nccs1	L929 necroptosis 91 | zVAD necrop conf inactive
C(=N\Nc1ncnc2nc[nH]c12)/c1cccs1	L929 necroptosis 77 | zVAD necrop conf inactive
O=C(Nc1nccs1)c1ccc(NC(=O)c2ccco2)cc1	L929 necroptosis 84 | zVAD necrop conf inactive
O=[N+]([O-])/C(C=Nc1ccccc1O)=C\Nc1ccccc1O	L929 necroptosis 87 (no result: ROMK mod, HMGR II inh) | zVAD necrop conf inactive
O=C(Nc1ccc(Cl)cc1)Nc1cnccn1	L929 necroptosis 76 | zVAD necrop conf inactive
CC1Cc2ccccc2N1C(=O)CSc1nnc(CNc2ccccc2)o1 (centres undefined)	none (no result: ROMK mod)
C#CCOCCOCCOCCNc1nc(N2CCN(C(=O)[C@H](CCCCN)n3cc([C@@H](N)C(C)CC)nn3)CC2)nc(N2CCN(C(=O)[C@H](CCCCN)n3cc([C@@H](N)CC(C)C)nn3)CC2)n1 (some centres undefined)	none (no result: ROMK mod)
CCOC(=O)c1c(C)oc2c1c(C=NCC1CCCO1)c(O)c1ccccc12 (centres undefined)	none
CCCN(CCC)CCNC(=O)c1cc2c(=O)n(C)c3ccccc3c2n1C	L929 necroptosis 78 (no result: ROMK mod) | zVAD necrop conf inactive
Nc1ccccc1Nc1cc(-c2ccccc2)[nH]n1	L929 necroptosis 91 | zVAD necrop conf 89
S=C(Sc1ccc(Cl)cc1)Sc1ccc(Cl)cc1	L929 necroptosis 76 (no result: HMGR II inh) | zVAD necrop conf inactive
CC(=O)Nc1ccc(-c2csc(Nc3ncccn3)n2)cc1	L929 necroptosis 80 | zVAD necrop conf inactive
CCC(C(=O)c1ccccc1)P(=O)(NN)c1ccccc1 (centres undefined)	none (no result: ROMK mod, HMGR II inh)
Cc1c(-c2ccn[nH]2)cc(NC(=O)c2ccc(Cl)cc2)c(=O)n1N	none
COc1ccc(NC(=O)Nc2ccc(Br)cn2)cc1	L929 necroptosis 79 (no result: ROMK mod) | zVAD necrop conf inactive
CCOC(CNC(=O)c1ccc2c(c1)ncn2-c1ccc(F)c(F)c1)OCC	L929 necroptosis 78 | zVAD necrop conf inactive
COc1ccc(-c2nnc3sc(C4CCCCC4)nn23)cc1OC	L929 necroptosis 76 | zVAD necrop conf inactive
CCN1C(=O)/C(=C2/Sc3ccccc3N2CC)S/C1=N\c1ncn[nH]1	L929 necroptosis 82 | zVAD necrop conf inactive
CC1CCCCN1CCNC(=O)c1cc2c(=O)n(C)c3ccccc3c2n1C (centres undefined)	L929 necroptosis 82 (no result: ROMK mod) | zVAD necrop conf inactive
CCOCCCNC(=O)/C(C#N)=C/c1ccc(C)o1	none
COC(=O)c1ccccc1NC(=O)C1CCN(C(=O)c2ccc(OC)cc2)CC1	none (no result: ROMK mod)
CC(C)(C)c1ccc(NC(=O)COC(=O)C2(C)CC2(Cl)Cl)cc1 (centres undefined)	L929 necroptosis 77 | zVAD necrop conf inactive
COc1ccc(OCC(=O)Nc2ccc(C)c(S(=O)(=O)N(C)C)c2)cc1	L929 necroptosis 81 | zVAD necrop conf inactive
Cc1c(-c2ccccc2)oc2c(C(=O)N3CCN(c4ccccc4F)CC3)cccc2c1=O	none (no result: L929 necroptosis)
CC1CCC2(CC1)C(Nc1cccc(Cl)c1)=NC(=S)N2CC#N (centres undefined)	none
COc1ccccc1NS(=O)(=O)c1cccc(C(=O)N/N=C(\C)c2ccc(-n3ccnc3)cc2)c1	L929 necroptosis 76 | zVAD necrop conf inactive
COc1cc2oc(-c3ccc(O)cc3)cc(=O)c2c(O)c1OC	L929 necroptosis 78 (no result: ROMK mod, HMGR II inh) | zVAD necrop conf inactive
Cc1csc(SCC(=O)NC(=O)NC(C)(C)C)n1	none
Cc1ccc(NC(=O)Nc2ccc3c(c2)OCO3)nc1	L929 necroptosis 77 (no result: ROMK mod) | zVAD necrop conf inactive
O=C1N=C2N(CCN3CCCCC3)c3ccccc3N2/C1=C\c1ccc([N+](=O)[O-])o1	L929 necroptosis 75, 14-3-3 Bad PPI 88 | zVAD necrop conf inactive
Cc1ccc2c(c1)C(C)CC(C)(C)N2C(=O)NC1CCCCC1 (centres undefined)	L929 necroptosis 88 (no result: ROMK mod) | zVAD necrop conf 82
O=C(Nc1ccccc1)Nc1ccccn1	L929 necroptosis 77! (no result: ROMK mod) | zVAD necrop conf inactive
S=c1[nH]nc(-c2ccco2)n1/N=C/C(Cl)=C/c1ccccc1	L929 necroptosis 77 (no result: ROMK mod, HMGR II inh) | zVAD necrop conf inactive
CC1CCCCC1NC(=O)Cn1nnc(-c2ccc(Cl)cc2)n1 (centres undefined)	L929 necroptosis 78 (no result: ROMK mod) | zVAD necrop conf inactive
Cc1ccc(NC(=O)C(=Cc2ccc(C(=O)O)cc2)C(=O)Nc2ccc(C)cc2C)c(C)c1	L929 necroptosis 85 (no result: ROMK mod, HMGR II inh) | zVAD necrop conf inactive
NC(=O)N/N=C/c1c(Sc2nnnn2-c2ccccc2)nc2ccccn2c1=O	none (no result: ROMK mod, HMGR II inh)
Cc1nn(C)c(C(=O)Sc2ccccc2)c1[N+](=O)[O-]	none (no result: HMGR II inh)
CCn1c(NC(=O)c2cccs2)nc2ccccc21	L929 necroptosis 81 (no result: ROMK mod) | zVAD necrop conf inactive
Nc1nc(C2CC(=O)OC23CCCCC3)cs1 (centres undefined)	none (no result: ROMK mod)
Oc1ccc(-c2csc(Nc3ncccn3)n2)cc1	L929 necroptosis 78 | zVAD necrop conf 75
Cn1c(=O)c2c(nc(NCc3cccnc3)n2Cc2ccccc2Cl)n(C)c1=O	none
Cc1ccc(NC(=O)Nc2ccc(Cl)cn2)cc1	L929 necroptosis 83 | zVAD necrop conf inactive
